Assay outcomes from PubChem BioAssay.
LYPLA2 inh – counter-screen for PME1 inhibitors: inhibitors of human LYPLA2 | O95372 | 0.38% of 320,000 active | AID 2177 | recombinant LYPLA2, FP-Rh probe fluorescence polarization | inhibition, % at 5.9 µM;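 active = inhibition above the screen-wide mean plus 3 SD, limit set per campaign, cut at about 26% in these data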;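 also: 0% = LYPLA2 with DMSO and 100% = wells lacking LYPLA2 enzyme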
Target sequence (O95372 whole entry, looked up): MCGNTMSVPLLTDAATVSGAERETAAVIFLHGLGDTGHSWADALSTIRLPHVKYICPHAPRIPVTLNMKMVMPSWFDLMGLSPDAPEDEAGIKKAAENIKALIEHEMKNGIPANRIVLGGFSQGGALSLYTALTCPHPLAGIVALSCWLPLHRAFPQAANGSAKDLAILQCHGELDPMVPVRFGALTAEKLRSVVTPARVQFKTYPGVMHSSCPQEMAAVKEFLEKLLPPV
GSTO1 inh – blocks human GSTO1 in RBBP9 counter-screen; P78417; recombinant GSTO1, activity-based probe fluorescence polarization; inhibition, % at 5.96 µM; 1.1% of 300,000 active; AID 1974;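 active = inhibition above the campaign mean inhibition plus 3 SD, cut at about 35% in these data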;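 also: 0% = GSTO1-1 with DMSO and 100% = wells lacking GSTO1-1 enzyme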
Target sequence (P78417 whole entry, looked up): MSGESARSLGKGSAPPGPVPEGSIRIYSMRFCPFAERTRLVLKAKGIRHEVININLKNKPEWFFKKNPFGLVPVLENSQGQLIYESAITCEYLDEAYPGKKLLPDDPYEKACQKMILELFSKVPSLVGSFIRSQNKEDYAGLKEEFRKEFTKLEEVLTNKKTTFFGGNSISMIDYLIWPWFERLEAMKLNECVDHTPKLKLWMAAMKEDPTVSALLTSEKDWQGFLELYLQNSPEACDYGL
LYPLA1 counter – blocks human lysophospholipase 1, a PME1 counter-screen | recombinant LYPLA1, FP-Rh probe fluorescence polarization | inhibition, % at 5.9 µM | 0.16% of 320,000 active;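 active = inhibition above the mean of all tested compounds plus 3 SD, set per campaign, cut at about 14% in these data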;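 also: inhibitors block serine hydrolase probe labeling of LYPLA1 so polarization falls; 0% = enzyme with DMSO and 100% = wells lacking LYPLA1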
Target sequence (O75608 whole entry, looked up): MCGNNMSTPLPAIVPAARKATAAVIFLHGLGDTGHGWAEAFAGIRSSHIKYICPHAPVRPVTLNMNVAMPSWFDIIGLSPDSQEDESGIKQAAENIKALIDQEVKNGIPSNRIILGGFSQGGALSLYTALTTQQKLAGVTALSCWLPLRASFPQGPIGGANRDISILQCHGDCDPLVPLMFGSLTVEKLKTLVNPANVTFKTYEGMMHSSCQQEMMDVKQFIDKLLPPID
Fam108B inh – counter-screen for RBBP9 inhibitors: inhibitors of mouse Fam108B. recombinant Fam108B, FP-Rh probe fluorescence polarization. 0.33% of 300,000 active. AID 1947. inhibition, % at 9.51 µM;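 active = inhibition above the screen mean inhibition plus 3 SD, computed separately per campaign, cut at about 18% in these data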;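 also: inhibitors lower polarization as less probe binds the enzyme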
PME-1 primary – blocks human protein phosphatase methylesterase 1; inhibition, % at 5.9 µM; Q9Y570; recombinant PME-1, FP-Rh probe fluorescence polarization; 0.53% of 320,000 active;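 active = inhibition above the campaign mean of all compounds plus 3 SD, cut at about 26% in these data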;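 also: competitive labeling of PME-1 active site by serine hydrolase directed probe; 0% = PME-1 with DMSO and 100% = wells lacking PME-1 enzyme; inhibitors block probe labeling so polarization falls and inhibition rises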
PAD4 inh – blocks human protein arginine deiminase 4. Q9UM07. inhibition, % at 6.36 µM. 0.41% of 330,000 active. AID 485272. recombinant PAD4, RCA probe fluorescence polarization;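 active = percent inhibition above a cutoff equal to the mean of all tested compounds plus 3 SD, cut at about 15% in these data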;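 also: 0% = PAD4 with RCA probe and DMSO and 100% = probe without PAD4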
Fam108b confirm – confirmation of mouse Fam108b serine hydrolase inhibitors | inhibition, % at 9.51 µM | recombinant Fam108b, FP-Rh probe fluorescence polarization | 44% of 930 active | shares compounds with Fam108B inh | AID 1978;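 active = inhibition above a limit from the primary screen, the mean over all compounds plus 3 SD, cut at about 19% in these data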;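 also: 0% = median of active Fam108b wells and 100% = catalytically dead S170A mutant; inhibitors free the probe so polarization falls as inhibition rises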
Fam108b inh – mouse ABHD17B inhibition | shares compounds with Fam108B inh | recombinant Fam108b, gel-based ABPP, fluorophosphonate probe | inhibition, % at 20 µM | 44% of 260 active | AID 588649; in the data active = inhibition above about 40%
Active calls of the source: *; . = no result shown; ! = a repeat was not active. Sampled rows, rich in hits. Any-hit rate of the full collection: about 1.8%.

SMILES	LYPLA2 inh	GSTO1 inh	LYPLA1 counter	Fam108B inh	PME-1 primary	PAD4 inh	Fam108b confirm	others
Fc1ccc2nc(Nc3nc4cc5c(cc4s3)OCCO5)sc2c1	8.5	8.0	-0.9	21.3*	72.3*	-4.1	12.0
CC(=O)NC1=NN(C(C)=O)C(C)(c2ccco2)S1 (stereo unspecified)	-6.6	-7.0	-0.8	21.7*	3.9	-8.4	3.4
O=C(NC1CCCCC1)c1sc(=S)n2c1[nH]c(=O)c1ccccc12	5.1	-136.2	2.2	35.4*	20.4	-0.5	32.2*	Fam108b inh=85.0*
COc1ccc(COC(=O)c2cc(S(=O)(=O)N3CCCCC3)ccc2N2CCOCC2)cc1	17.2	-3.6	1.8	-3.0	8.8	-3.2	.
O=c1[nH]n2c(=O)c3c([nH]c2c1N=Nc1cccc(Cl)c1)CCC3	4.5	12.3	7.7	20.8*	56.2*	0.7	14.8
Cc1cc(NS(=O)(=O)c2ccc(Nc3nc(-c4ccc(O)cc4)cs3)cc2)no1	5.1	14.1	6.7	25.8*	2.9	4.5	-70.3
O=C(c1cc([N+](=O)[O-])ccc1N1CCCCC1)N1CCCCC1	0.8	8.8	-1.9	38.5*	0.5	-5.4	-9.9
Oc1ccc(-c2csc(Nc3ccccn3)n2)c(O)c1	-2.8	9.3	-3.1	19.1*	14.1	0.3	12.1
NS(=O)(=O)c1ccc(N=Nc2c(-c3ccccc3)[nH]n(-c3nc(-c4ccccc4)cs3)c2=O)cc1	-3.3	22.4	2.0	33.2*	13.4	4.3	1.3
Cc1c(NC(=O)C(=O)/C=C(\O)c2ccc(Br)cc2)c(=O)n(-c2ccccc2)n1C	-2.4	9.0	2.1	1.5	-0.4	-3.6	.
COc1ccc(Nc2cc(Nc3cccc(OC)c3)ncn2)cc1	-5.6	-7.4	0.2	8.7	3.9	-2.5	.
Cc1[nH]c2ccccc2c1/C=N/Nc1nc(Nc2ccc(F)cc2)nc(N2CCOCC2)n1	-2.8	-3.1	-14.8	21.9*	19.0	-2.2	6.7
COC(=O)c1sc(NC(=S)NNC(=O)c2c(Br)c(C)nn2C)c(C(=O)OC)c1C	11.2	5.4	1.8	26.3*	25.5	3.3	24.4*
CC(Sc1nnc(NCc2ccccc2)s1)C(=O)Nc1ccc2c(c1)C(=O)c1ccccc1C2=O (stereo unspecified)	0.1	-98.6	-16.1	37.7*	22.2	1.8	19.1*
Cc1nc(SCC(=O)Nc2c(C)n(C)n(-c3ccccc3)c2=O)c(C#N)c(C)c1C	-1.9	.	-2.1	.	-0.8	-0.3	.
O=C(CSc1nc2nccnc2c(=O)n1Cc1cccs1)Nc1ccccc1	4.0	3.7	-7.4	-0.7	-2.1	-2.3	.
Cc1cccc(C)c1NC(=O)Cn1c(CN2CCCCC2)nc2ccccc2c1=O	-11.7	10.0	-1.4	20.8*	-7.2	0.9	1.6
COc1cc(/C=N/NC(=O)CCn2c3ccccc3c3ccccc32)ccc1O	-2.7	-1.3	-6.1	24.3*	13.1	-3.9	2.0
O=C(c1ccc2c(=O)n3c(nc2c1)CCCCC3)N1CCN(c2ccc(Cl)cc2)CC1	0.7	4.4	-1.3	-4.4	-4.0	2.1	.
CSCc1c(C(=O)Nc2ccc3c(c2)OCO3)oc2ccccc12	-6.5	7.9	-4.8	0.1	1.2	1.6	.
CCN(CC)S(=O)(=O)c1ccc(N/N=C/c2ccc(O)cc2O)nc1	-1.1	3.2	-5.1	21.6*	48.1*	1.7	5.8
Nc1nc2ccccc2n1N=Cc1ccc(Br)cc1	.	.	.	.	.	.	.	Fam108b inh=0.0
O=[N+]([O-])c1ccc(O)c(/C=N/NC(=S)Nc2ccc(Cl)cc2Cl)c1	-1.4	16.6	5.3	42.6*	10.3	-1.7	48.5*
Cc1cc(C(=O)CSc2nnnn2C)c(C)n1-c1cccc(F)c1	0.3	33.8	-0.6	5.5	1.8	0.8	.
O=C(Cc1cc(=O)[nH][nH]1)N/N=C/c1ccccc1Cl	-8.0	33.1	-1.8	1.1	-4.2	-12.6	.
SMILES	LYPLA2 inh	GSTO1 inh	LYPLA1 counter	Fam108B inh	PME-1 primary	PAD4 inh	Fam108b confirm	others
COc1ccc2c(C)c(CCC(=O)NCCCN3CCCC3=O)c(=O)oc2c1C	1.0	5.3	-2.6	-3.6	1.5	3.2	.
Cc1ccccc1-c1cc(C(=O)NCc2cccc(Br)c2)nn1CC1CC(c2cccc([N+](=O)[O-])c2)=NO1 (stereo unspecified)	.	.	.	.	.	-1.9	.
CC(=O)Nc1ccc(S(=O)(=O)NC2CCS(=O)(=O)C2)cc1Cl (stereo unspecified)	-1.4	6.7	-1.3	-4.3	-0.1	-8.5	.
COc1ccc(C(=O)Nc2c(O)ccc3ccccc23)cc1OC	-0.5	2.1	3.8	6.3	-2.4	-6.9	.
O=S(=O)(Nc1nc2ccccc2nc1Nc1ccc2c(c1)OCO2)c1ccc(F)cc1	4.8	17.6	-3.6	3.3	3.1	-1.4	.
COc1ccc2c(c1)C=Cc1ccccc1O2	-17.8	6.4	2.9	3.3	4.2	-1.3	.
COc1cccc(C(=O)COc2cccc(NC(=O)c3cccc([N+](=O)[O-])c3)c2)c1	-2.1	-34.6	-12.8	24.4*	22.5	-3.2	23.6*
O=C(NN1C(=O)/C(=C/C=C/c2ccco2)SC1=S)c1ccccc1O	-13.7	-15.8	-13.0	44.4*	-33.4	-26.6	24.9*
Cc1ccc(NCc2ccccc2OCc2ccccc2F)cc1	4.5	7.2	-1.1	2.8	-1.8	-5.3	.
CCCc1cc(SCC(=O)Nc2c(C)n(C)n(-c3ccccc3)c2=O)n2c(nc3ccccc32)c1C#N	-0.1	-45.7	-3.0	24.0*	-8.0	-3.0	22.6*
O=C(O)c1ccc(N/N=C/C2=C(N3CCOCC3)C(=C\c3ccccc3)/CC2)cc1	4.3	26.8	-2.7	18.9*	4.3	3.8	22.0*
COc1ccc(NC(=O)Nc2ccc(OC)cc2)cc1	2.0	18.6	5.0	1.7	3.7	-1.2	.
COc1ccc(OC)c2[nH]c(C(=O)N/N=C/c3ccccc3O)cc12	-0.5	-22.4	-6.6	53.2*	59.7*	-2.6	20.8*
CCOc1ccc2[nH]c(C(=O)N/N=C/c3cc(OC)c(OC)c(OC)c3)cc2c1	-9.4	2.3	-8.8	28.5*	15.7	-5.3	-5.9
O=C(O)COn1c(-c2ccccc2)nc2ccc(Cl)cc21	2.6	0.8	1.1	1.9	-0.6	-3.9	.
O=C(N/N=C/c1ccc(N2CCOCC2)c([N+](=O)[O-])c1)c1ccc(F)cc1	0.0	-3.3	1.4	2.8	3.9	8.6	.
O=c1cc(CSc2ccc(Cl)cc2)[nH]c2[nH]n(-c3ccccc3)c(=O)c12	7.5	-191.4	-3.5	19.4*	9.9	2.4	-1.7
CCN(CC)c1ccc(C2Nc3cccc4cccc(c34)N2)c(O)c1	0.7	30.0	-8.6	50.8*	47.5*	-4.2	53.5*	Fam108b inh=90.0*
